In paper PMC7862700, “An all-to-all approach to the identification of sequence-specific readers for epigenetic DNA modifications on cytosine” one finds binding signal data, which are given here for one sequence.

Common to all, as to assay: DAPPL (digital affinity profiling via proximity ligation, sequencing); 10 mM Tris-HCl pH 7.5, 50 mM NaCl, 1 mM DTT, 4% glycerol, room temperature, 30 min; GST-TFs on glutathione beads, 16-mer random dsDNA library, 0.1% formaldehyde crosslink after washing; high values mean tight binding
One test has as its target T1, FLI1 (Homo sapiens, UniProt Q01543 1-452).
T1 sequence: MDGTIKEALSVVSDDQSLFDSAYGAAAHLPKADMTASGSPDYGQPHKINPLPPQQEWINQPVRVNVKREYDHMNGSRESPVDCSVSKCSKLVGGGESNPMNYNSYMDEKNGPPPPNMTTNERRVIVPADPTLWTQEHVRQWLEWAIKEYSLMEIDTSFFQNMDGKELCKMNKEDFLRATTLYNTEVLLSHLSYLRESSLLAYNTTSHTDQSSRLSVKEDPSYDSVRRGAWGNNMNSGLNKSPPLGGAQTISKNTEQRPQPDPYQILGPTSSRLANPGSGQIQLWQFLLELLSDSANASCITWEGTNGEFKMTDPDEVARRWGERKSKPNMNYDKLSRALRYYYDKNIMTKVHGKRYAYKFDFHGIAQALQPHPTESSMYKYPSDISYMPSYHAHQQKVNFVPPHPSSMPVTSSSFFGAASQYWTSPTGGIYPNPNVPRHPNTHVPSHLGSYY
As to conditions: protein: recombinant; tags: N-terminal GST; dsDNA, one strand shown. The method, boiled down:
(§1)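 The binding signal reported is, for every hexamer, its read frequency for a factor over its read frequency for the tag-only sample. Reads came from pools of yeast-expressed, GST-fused human transcription factors on glutathione beads, barcoded with DNA and mixed with that sample, which were incubated with 200 nmole of a random double-stranded 16-mer DNA library in Tris/NaCl/DTT/glycerol buffer at room temperature for 30 min. After washing, the pools were crosslinked with 0.1% formaldehyde, proximity-ligated with BsaI/T4 ligase for 1 h at 37 °C, PCR-amplified and sequenced on an Illumina NextSeq500.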

For the next test, the target named is T2, ELK1 (Homo sapiens, UniProt P19419 1-428).
T2 sequence: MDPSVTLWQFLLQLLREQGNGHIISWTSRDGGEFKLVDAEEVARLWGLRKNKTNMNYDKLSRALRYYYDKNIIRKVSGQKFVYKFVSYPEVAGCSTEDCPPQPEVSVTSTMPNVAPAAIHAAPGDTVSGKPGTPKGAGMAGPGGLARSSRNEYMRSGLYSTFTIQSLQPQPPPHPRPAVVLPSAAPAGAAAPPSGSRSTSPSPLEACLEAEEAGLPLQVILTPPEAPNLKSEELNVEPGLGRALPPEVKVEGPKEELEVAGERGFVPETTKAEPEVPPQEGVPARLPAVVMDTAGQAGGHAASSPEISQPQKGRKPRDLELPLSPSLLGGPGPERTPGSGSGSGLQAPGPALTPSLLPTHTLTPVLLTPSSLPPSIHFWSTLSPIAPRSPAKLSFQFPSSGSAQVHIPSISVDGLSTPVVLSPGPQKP
As to conditions: protein: recombinant; tags: N-terminal GST; dsDNA, one strand shown. The method, boiled down:
as §1

The target of another test is T3, GABPA (Homo sapiens, UniProt Q06546 1-454).
T3 sequence: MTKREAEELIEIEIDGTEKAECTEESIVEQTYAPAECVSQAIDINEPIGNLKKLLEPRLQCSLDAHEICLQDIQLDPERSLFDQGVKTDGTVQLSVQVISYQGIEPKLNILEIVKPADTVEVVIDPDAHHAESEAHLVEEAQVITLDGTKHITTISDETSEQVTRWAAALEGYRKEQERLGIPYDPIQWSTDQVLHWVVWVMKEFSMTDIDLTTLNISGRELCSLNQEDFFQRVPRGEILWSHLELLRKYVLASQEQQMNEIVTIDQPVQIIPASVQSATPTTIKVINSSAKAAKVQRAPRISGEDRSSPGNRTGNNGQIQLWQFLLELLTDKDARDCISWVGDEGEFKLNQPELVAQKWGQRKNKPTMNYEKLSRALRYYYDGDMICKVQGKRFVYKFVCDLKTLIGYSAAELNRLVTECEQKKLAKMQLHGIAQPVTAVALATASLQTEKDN
As to conditions: protein: recombinant; tags: N-terminal GST; dsDNA, one strand shown. The method, boiled down:
as §1

For another test, the target named is T4, ERG (Homo sapiens, UniProt P11308 1-479).
T4 sequence: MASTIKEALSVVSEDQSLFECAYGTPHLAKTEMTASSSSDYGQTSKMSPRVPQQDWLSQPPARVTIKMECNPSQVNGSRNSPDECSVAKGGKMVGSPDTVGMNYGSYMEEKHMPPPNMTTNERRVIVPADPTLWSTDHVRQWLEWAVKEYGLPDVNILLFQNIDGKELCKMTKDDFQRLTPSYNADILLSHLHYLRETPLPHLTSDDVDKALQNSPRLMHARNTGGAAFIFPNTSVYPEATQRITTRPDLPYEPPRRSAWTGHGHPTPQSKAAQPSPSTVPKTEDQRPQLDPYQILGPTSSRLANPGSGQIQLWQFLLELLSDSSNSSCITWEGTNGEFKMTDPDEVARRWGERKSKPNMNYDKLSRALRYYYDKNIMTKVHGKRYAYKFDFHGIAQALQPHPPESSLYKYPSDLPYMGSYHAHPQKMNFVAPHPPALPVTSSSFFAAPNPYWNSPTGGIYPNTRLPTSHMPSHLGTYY
The settings on record: protein: recombinant; tags: N-terminal GST; dsDNA, one strand shown. The method, boiled down:
as §1

For the next test, the target named is ELF1 (Homo sapiens, UniProt P32519 1-619). As to conditions: protein: recombinant; tags: N-terminal GST; dsDNA, one strand shown. Summed up:
as §1

In a further test the target is T5, EHF (Homo sapiens, UniProt Q9NZC4 1-300).
T5 sequence: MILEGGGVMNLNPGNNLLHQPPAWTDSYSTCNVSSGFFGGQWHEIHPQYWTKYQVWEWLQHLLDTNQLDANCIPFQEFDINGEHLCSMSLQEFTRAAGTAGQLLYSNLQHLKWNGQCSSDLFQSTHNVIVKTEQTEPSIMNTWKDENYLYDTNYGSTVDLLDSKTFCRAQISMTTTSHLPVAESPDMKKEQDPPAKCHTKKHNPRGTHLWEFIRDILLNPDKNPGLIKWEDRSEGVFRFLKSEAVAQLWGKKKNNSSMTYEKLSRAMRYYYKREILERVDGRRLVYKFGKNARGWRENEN
The settings on record: protein: recombinant; tags: N-terminal GST; dsDNA, one strand shown. Summed up:
as §1

For a further test, the target named is SPI1 (Homo sapiens, UniProt P17947 1-270). As to conditions: protein: recombinant; tags: N-terminal GST; dsDNA, one strand shown. Summed up:
as §1

The target of the next test is SPIB (Homo sapiens, UniProt Q01892 1-262). As to conditions: protein: recombinant; tags: N-terminal GST; dsDNA, one strand shown. The method, boiled down: as §1
SPIB, sequence (Q01892 whole entry): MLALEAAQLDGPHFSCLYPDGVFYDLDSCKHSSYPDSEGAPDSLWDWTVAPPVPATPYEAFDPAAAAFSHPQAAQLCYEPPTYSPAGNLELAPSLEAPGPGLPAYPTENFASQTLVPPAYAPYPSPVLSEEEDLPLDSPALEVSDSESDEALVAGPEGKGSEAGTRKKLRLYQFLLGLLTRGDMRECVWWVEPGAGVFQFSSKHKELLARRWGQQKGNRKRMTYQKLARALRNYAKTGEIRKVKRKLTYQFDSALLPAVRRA
The next test concerns the target T6, ELK3 (Homo sapiens, UniProt P41970 1-407).
T6 sequence: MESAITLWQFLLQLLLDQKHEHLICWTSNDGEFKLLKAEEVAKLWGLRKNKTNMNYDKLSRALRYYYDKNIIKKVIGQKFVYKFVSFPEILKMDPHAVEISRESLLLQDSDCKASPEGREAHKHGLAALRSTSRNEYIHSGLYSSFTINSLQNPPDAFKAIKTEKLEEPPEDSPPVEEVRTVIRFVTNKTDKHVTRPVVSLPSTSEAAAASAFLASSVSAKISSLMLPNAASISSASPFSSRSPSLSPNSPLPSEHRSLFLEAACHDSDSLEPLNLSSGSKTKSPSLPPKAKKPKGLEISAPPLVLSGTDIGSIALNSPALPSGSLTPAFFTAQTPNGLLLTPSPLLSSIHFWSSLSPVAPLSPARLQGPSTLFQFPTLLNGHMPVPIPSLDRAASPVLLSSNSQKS
The settings on record: protein: recombinant; tags: N-terminal GST; dsDNA, one strand shown. Summed up: as §1

In the next test the target is T7, FEV (Homo sapiens, UniProt Q99581 1-238).
T7 sequence: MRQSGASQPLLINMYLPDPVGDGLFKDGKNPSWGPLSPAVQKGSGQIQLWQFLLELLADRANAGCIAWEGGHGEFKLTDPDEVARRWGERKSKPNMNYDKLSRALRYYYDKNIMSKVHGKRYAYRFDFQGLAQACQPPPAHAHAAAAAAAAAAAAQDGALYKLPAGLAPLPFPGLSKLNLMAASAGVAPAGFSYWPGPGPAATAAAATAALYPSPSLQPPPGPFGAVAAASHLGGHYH
As to conditions: protein: recombinant; tags: N-terminal GST; dsDNA, one strand shown. The method, boiled down:
as §1

A further test deals with ETV5 (Homo sapiens, UniProt P41161 1-510). As to conditions: protein: recombinant; tags: N-terminal GST; dsDNA, one strand shown. Summed up: as §1
ETV5, sequence (P41161 whole entry): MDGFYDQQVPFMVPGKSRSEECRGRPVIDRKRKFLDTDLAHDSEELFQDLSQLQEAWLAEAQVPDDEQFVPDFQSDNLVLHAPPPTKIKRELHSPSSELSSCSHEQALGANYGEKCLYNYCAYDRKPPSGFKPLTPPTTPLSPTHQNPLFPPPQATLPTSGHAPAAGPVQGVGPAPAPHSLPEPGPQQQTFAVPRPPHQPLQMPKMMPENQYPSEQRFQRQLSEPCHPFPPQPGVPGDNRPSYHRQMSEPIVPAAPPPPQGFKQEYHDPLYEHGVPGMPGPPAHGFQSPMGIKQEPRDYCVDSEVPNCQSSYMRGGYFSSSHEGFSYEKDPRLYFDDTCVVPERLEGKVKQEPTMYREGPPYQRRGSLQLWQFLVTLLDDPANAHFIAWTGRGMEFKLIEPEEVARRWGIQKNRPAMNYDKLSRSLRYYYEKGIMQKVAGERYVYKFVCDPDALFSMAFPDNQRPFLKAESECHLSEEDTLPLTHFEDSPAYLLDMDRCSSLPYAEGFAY
For the next test, the target named is HSF1 (Homo sapiens, UniProt Q00613 1-529). As to conditions: protein: recombinant; tags: N-terminal GST; chain copies: 3; dsDNA, one strand shown. Summed up: as §1
HSF1, sequence (Q00613 whole entry): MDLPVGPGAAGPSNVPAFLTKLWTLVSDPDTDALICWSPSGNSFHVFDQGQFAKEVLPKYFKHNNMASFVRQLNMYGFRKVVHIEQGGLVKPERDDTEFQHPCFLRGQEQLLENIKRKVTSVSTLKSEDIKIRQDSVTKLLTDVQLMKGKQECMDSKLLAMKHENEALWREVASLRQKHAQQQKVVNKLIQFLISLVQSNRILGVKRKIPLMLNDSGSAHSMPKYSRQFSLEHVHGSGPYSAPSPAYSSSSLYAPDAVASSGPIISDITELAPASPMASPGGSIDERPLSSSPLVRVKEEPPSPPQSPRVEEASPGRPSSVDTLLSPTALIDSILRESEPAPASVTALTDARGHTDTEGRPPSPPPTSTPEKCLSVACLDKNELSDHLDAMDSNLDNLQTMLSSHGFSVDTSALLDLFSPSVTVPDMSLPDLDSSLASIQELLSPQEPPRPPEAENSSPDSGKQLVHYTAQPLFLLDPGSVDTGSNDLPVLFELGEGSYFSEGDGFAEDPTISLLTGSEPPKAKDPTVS
The target in a further test is T8, SPIC (Homo sapiens, UniProt Q8N5J4 1-248).
T8 sequence: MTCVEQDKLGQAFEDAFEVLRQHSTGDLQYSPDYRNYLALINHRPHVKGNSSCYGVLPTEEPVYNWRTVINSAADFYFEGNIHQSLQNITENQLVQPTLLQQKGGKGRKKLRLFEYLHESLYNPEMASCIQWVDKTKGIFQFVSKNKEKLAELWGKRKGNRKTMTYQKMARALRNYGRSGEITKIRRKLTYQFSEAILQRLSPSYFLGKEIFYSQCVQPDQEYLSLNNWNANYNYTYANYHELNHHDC
The settings on record: protein: recombinant; tags: N-terminal GST; dsDNA, one strand shown. Summed up: as §1

In the next test the target is ELF4 (Homo sapiens, UniProt Q99607 1-663). As to conditions: protein: recombinant; tags: N-terminal GST; dsDNA, one strand shown. The method, boiled down:
as §1

In another test the target is T9, ELK4 (Homo sapiens, UniProt P28324-2 1-405).
T9 sequence: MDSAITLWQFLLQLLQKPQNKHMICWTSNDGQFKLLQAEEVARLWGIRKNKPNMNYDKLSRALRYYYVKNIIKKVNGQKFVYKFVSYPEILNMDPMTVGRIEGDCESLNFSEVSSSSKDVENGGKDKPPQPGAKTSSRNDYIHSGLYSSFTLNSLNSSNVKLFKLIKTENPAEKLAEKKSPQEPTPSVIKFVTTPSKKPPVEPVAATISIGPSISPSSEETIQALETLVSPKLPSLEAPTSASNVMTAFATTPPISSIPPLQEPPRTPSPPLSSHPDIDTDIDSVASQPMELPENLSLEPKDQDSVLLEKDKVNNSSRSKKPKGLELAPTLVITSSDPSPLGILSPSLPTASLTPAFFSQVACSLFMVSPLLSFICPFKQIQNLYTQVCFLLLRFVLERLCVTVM
The settings on record: protein: recombinant; tags: N-terminal GST; dsDNA, one strand shown. The method, boiled down: as §1

In a further test the target is T10, ETV2 (Homo sapiens, UniProt O00321 1-342).
T10 sequence: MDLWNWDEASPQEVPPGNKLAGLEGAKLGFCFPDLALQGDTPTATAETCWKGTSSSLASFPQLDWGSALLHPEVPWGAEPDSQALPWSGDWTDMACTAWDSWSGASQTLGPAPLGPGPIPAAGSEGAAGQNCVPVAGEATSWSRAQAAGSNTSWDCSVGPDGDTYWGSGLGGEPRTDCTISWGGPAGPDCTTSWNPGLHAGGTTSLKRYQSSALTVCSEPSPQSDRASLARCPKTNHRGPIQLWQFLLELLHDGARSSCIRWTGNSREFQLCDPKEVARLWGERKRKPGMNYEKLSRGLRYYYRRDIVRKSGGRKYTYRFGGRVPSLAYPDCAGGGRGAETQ
The settings on record: protein: recombinant; tags: N-terminal GST; dsDNA, one strand shown. Summed up:
as §1

In a further test the target is T11, ELF3 (Homo sapiens, UniProt P78545 1-371).
T11 sequence: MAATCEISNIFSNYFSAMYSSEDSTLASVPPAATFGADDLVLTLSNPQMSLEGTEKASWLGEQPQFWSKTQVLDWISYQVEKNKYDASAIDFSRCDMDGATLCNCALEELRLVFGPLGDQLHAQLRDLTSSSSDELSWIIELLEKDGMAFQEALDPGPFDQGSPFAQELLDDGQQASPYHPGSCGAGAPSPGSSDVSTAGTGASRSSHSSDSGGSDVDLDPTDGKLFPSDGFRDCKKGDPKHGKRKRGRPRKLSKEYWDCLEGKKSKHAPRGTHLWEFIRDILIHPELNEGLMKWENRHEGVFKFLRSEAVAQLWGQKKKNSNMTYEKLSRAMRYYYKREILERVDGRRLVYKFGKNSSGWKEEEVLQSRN
The settings on record: protein: recombinant; tags: N-terminal GST; dsDNA, one strand shown. Summed up:
as §1

The next test has as its target CRX (Homo sapiens, UniProt O43186 1-299). The settings on record: protein: recombinant; tags: N-terminal GST; dsDNA, one strand shown. The method, boiled down: as §1
A further test addresses ETV1 (Homo sapiens, UniProt P50549 1-477). The settings on record: protein: recombinant; tags: N-terminal GST; dsDNA, one strand shown. The method, boiled down: as §1

ELF1, sequence (P32519 whole entry): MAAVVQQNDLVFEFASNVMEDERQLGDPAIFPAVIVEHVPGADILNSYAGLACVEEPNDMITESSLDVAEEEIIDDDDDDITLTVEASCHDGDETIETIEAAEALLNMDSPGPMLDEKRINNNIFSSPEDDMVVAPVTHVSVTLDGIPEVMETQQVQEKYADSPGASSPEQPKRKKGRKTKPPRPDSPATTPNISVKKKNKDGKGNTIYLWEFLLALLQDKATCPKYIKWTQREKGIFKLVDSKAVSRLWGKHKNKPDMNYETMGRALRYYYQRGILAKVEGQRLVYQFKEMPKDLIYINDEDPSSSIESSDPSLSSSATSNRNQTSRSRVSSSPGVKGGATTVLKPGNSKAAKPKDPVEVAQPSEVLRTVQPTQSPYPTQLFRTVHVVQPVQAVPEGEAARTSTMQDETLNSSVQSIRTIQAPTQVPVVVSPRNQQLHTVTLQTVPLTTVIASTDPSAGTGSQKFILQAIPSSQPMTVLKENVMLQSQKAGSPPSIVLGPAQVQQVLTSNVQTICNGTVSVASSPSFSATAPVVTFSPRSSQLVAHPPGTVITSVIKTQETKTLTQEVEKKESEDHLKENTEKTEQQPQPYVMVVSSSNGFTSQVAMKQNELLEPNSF
ELF4, sequence (Q99607 whole entry): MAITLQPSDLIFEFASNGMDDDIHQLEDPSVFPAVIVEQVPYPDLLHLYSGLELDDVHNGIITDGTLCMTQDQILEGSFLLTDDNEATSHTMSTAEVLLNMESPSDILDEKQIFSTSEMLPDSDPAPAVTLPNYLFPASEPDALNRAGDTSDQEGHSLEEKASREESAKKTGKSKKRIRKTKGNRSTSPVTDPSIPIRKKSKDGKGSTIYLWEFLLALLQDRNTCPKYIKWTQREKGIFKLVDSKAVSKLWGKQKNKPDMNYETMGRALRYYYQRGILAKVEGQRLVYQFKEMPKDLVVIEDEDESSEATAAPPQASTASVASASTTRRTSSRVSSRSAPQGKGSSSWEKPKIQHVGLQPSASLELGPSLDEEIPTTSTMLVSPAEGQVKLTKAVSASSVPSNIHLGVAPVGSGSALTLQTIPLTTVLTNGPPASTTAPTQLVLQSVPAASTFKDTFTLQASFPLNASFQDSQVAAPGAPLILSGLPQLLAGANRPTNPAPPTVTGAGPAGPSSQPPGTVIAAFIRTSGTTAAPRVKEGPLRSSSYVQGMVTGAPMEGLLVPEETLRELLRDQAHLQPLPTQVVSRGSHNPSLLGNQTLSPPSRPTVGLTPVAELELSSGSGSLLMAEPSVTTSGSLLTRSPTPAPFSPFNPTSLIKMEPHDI
ETV1, sequence (P50549 whole entry): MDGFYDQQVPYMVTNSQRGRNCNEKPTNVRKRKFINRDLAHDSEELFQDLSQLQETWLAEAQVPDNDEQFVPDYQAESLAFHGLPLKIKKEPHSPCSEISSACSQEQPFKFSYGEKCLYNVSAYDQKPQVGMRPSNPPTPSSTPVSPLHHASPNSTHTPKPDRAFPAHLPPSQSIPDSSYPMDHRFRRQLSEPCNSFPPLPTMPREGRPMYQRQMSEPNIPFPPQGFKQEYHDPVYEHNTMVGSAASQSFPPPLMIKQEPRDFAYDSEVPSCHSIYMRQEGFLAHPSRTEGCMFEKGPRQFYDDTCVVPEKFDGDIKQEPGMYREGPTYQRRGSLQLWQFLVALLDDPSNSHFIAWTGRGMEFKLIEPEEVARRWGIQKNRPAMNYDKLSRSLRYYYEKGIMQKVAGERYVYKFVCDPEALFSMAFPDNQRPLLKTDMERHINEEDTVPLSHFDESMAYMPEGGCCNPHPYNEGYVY
CRX, sequence (O43186 whole entry): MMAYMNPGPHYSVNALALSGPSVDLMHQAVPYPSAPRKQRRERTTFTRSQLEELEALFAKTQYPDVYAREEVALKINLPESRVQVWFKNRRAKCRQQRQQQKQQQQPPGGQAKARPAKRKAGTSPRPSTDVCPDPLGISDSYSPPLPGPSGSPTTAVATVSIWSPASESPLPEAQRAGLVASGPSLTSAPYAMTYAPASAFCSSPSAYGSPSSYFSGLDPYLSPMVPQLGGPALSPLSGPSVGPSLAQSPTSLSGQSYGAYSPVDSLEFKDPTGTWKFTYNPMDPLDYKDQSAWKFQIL

With TGTACT, the binding signal with FLI1 is 1.28 fold enrichment (6-mer frequency, TF over GST control); in the test with ELK1 it was 1.44 fold enrichment (6-mer frequency, TF over GST control); in the test with GABPA it was 1.24 fold enrichment (6-mer frequency, TF over GST control); with ERG it was 1.24 fold enrichment (6-mer frequency, TF over GST control); in the test with ELF1 it was 1.35 fold enrichment (6-mer frequency, TF over GST control); with EHF, 1.3 fold enrichment (6-mer frequency, TF over GST control). Further, the binding signal in the test with SPI1 was 1.25 fold enrichment (6-mer frequency, TF over GST control); with SPIB, 1.21 fold enrichment (6-mer frequency, TF over GST control); in the test with ELK3, 1.35 fold enrichment (6-mer frequency, TF over GST control); in the test with FEV, 1.41 fold enrichment (6-mer frequency, TF over GST control); in the test with ETV5, 1.34 fold enrichment (6-mer frequency, TF over GST control); with HSF1 it was 1.18 fold enrichment (6-mer frequency, TF over GST control). Besides, the binding signal in the test with SPIC is 1.18 fold enrichment (6-mer frequency, TF over GST control); with ELF4, 1.29 fold enrichment (6-mer frequency, TF over GST control); with ELK4 it was 1.2 fold enrichment (6-mer frequency, TF over GST control); in the test with ETV2 it was 1.3 fold enrichment (6-mer frequency, TF over GST control); with ELF3, 1.23 fold enrichment (6-mer frequency, TF over GST control); in the test with CRX, 1.15 fold enrichment (6-mer frequency, TF over GST control). Further, the binding signal with ETV1 is 1.34 fold enrichment (6-mer frequency, TF over GST control).
